# PubChem BioAssay
# Calls of active or inactive are those of the source.
# Key:
# [1] = tested on: PRMT1 (protein arginine N-methyltransferase 1); test: PRMT1 binders on small-molecule microarrays, primary screen, biochemical, small-molecule microarray, 635 nm fluorescence (AID 1088); conditions: small-molecule microarray binding, higher = more signal;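 further: binding of Prmt1 protein to compounds spotted on small-molecule microarray slides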
# [2] = yeast growth modulation, basal conditions, primary screen, YJM789 clinical isolate, OD600, 24 h (AID 1089);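 further: growth of clinical yeast isolate S. cerevisiae YJM 789 seeded 1000 cells per well; test concentration not given here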; conditions: S. cerevisiae YJM789 growth, higher = more signal, called active from +8 up or from −8 down
# [3] = fission yeast growth modulation, primary screen, strain 972, OD600, 24 h, no modulator (AID 1090);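 further: basal condition with compound alone and no growth modifier present; test concentration not given here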; conditions: S. pombe 972 growth, higher = more signal, called active from +8 up or from −8 down
# [4] = S. cerevisiae growth modulation with rapamycin, primary screen, strain BY4716, OD600, 96 h (AID 1091); conditions: higher = more signal, called active from +8 up or from −8 down; further: test concentration not given here
# [5] = biological target: Torsin-1A-interacting protein 2 (Homo sapiens) (UniProt Q8NFQ8); test: LULL1 binders on small-molecule microarray, primary screen, cell lysate, human LULL1 lysate, 635/667 nm fluorescence (AID 1092); conditions: hLULL1 lysate binding, 635 nm fluorescence, higher = more signal;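 further: probe is lysate of COS7 cells overexpressing human LULL1; score merges per-feature 667 nm fluorescence with signal-to-noise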
# Chain of Torsin-1A-interacting protein 2 (Homo sapiens) (Q8NFQ8 whole entry, looked up): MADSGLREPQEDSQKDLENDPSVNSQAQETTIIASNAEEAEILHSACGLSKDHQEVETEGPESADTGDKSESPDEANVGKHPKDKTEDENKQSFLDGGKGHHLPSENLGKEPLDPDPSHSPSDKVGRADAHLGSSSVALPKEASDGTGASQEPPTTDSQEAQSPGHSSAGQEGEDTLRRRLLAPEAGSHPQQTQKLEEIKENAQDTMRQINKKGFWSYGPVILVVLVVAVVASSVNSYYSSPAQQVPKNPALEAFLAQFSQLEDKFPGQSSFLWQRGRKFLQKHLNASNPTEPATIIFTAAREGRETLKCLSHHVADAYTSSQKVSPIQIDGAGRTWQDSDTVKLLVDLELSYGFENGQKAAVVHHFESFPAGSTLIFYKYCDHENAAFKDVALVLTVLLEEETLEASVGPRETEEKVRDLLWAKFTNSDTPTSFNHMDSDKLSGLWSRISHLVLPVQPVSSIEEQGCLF
# [6] = E. coli growth modulation, two-sided OD650, primary screen, E. coli filamentation project, strain DRC41, 24 h (AID 1093); conditions: OD650, 24 h, higher = more signal, called active from +8 up or from −8 down;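 further: MC1000 strain lacking acrAB efflux and sulA so SOS filamentation is blocked; test concentration not given here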
# [7] = small-molecule microarray binders of probe aLefty2, primary screen, biochemical, biotinylated probe, 635/667 nm fluorescence (AID 1094); conditions: higher = more signal;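 further: score merges spot fluorescence near 667 nm with spot signal-to-noise ratio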
# [8] = tested on: Noggin (protein binding on small-molecule microarray); test: Noggin binders on small-molecule microarray, primary screen, biochemical, 635/667 nm fluorescence (AID 1095); conditions: 635 nm fluorescence, higher = more signal;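 further: score merges 667 nm feature fluorescence with signal to noise over triplicate slides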
# [9] = biological target: Neurogenic locus notch homolog protein 3 (Homo sapiens) (UniProt Q9UM47); test: NOTCH3 binders on small-molecule microarray, primary screen, biochemical, 635/667 nm fluorescence (AID 1096); conditions: NOTCH3 binding, 635 nm fluorescence, higher = more signal
# Chain of Neurogenic locus notch homolog protein 3 (Homo sapiens) (Q9UM47 whole entry, looked up): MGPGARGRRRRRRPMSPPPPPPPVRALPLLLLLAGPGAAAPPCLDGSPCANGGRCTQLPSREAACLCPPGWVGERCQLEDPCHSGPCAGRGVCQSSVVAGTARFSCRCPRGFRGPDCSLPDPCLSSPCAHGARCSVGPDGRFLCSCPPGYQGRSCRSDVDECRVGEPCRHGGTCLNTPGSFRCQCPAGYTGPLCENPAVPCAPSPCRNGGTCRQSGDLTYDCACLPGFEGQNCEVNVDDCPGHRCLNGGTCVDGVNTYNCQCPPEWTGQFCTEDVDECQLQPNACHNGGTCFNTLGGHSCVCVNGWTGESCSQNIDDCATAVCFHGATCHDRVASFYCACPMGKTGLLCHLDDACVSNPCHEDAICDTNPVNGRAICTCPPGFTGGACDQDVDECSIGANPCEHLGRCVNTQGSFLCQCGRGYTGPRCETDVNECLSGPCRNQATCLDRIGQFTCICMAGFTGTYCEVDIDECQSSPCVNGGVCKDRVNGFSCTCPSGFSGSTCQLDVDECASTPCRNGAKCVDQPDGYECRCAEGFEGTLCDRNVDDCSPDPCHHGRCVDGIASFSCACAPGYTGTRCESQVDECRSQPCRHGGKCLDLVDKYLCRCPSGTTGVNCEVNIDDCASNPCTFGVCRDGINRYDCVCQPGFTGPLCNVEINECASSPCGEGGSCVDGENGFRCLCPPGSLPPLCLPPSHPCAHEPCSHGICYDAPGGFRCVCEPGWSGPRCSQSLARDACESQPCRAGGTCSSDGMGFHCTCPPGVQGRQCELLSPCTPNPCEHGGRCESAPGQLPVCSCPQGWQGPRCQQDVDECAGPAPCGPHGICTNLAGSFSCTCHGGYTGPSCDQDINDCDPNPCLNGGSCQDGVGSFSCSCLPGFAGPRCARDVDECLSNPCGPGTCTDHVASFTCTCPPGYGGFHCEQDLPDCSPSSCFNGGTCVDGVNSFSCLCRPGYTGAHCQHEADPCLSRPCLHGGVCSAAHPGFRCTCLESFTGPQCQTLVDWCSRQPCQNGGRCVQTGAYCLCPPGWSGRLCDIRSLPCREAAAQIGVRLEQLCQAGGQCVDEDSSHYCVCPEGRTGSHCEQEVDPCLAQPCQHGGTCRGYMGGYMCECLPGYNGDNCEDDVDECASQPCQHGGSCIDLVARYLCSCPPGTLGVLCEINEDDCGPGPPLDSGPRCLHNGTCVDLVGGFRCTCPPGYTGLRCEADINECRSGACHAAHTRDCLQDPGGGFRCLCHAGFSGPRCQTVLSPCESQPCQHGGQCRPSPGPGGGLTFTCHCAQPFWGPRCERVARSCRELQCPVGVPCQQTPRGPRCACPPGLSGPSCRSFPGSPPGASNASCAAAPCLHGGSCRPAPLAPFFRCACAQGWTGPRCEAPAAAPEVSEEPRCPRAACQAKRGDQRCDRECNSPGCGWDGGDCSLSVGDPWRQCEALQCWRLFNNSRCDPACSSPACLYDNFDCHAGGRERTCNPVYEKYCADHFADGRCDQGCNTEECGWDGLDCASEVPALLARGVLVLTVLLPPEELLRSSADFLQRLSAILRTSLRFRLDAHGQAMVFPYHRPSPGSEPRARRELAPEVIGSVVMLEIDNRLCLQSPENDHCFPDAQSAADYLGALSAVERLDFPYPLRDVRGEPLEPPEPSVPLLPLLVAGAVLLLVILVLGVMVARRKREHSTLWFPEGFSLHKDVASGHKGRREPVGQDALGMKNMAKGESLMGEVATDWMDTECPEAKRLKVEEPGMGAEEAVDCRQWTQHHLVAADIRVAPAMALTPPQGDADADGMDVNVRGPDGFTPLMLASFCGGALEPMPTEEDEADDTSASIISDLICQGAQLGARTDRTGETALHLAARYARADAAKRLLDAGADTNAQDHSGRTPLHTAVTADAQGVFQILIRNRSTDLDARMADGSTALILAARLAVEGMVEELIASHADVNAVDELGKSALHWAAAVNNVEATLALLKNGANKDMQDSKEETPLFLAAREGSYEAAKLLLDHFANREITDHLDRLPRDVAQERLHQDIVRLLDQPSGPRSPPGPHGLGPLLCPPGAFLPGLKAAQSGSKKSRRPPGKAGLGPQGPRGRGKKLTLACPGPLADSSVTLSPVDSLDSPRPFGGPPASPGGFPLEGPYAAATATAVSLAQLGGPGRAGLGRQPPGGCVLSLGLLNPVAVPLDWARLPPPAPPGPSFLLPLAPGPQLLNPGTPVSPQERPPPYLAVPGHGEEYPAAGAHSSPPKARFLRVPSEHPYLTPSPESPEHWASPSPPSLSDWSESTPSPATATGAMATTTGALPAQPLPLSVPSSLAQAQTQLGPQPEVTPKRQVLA
# [10] = small-molecule microarray binders of probe aEGFR, primary screen, biochemical, biotinylated probe, 635/667 nm fluorescence (AID 1097); conditions: higher = more signal;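 further: probe is a biotinylated anti-EGFR antibody binding compounds printed on slides; score combines fluorescence near 667 nm and signal to noise of each spot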
# [11] = tested on: Plasmodium falciparum Sir2 (PF13_0152, Sir2A); test: pfSir2 binders on small-molecule microarrays, primary screen, biochemical, small-molecule microarray, 635 nm fluorescence (AID 1098); conditions: small-molecule microarray binding, fluorescence 635 nm; higher = more signal;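 further: score merges spot fluorescence intensity with its signal-to-noise ratio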
# [12] = small-molecule microarray binders of probe aDKK1, primary screen, biochemical, biotinylated probe, 635/667 nm fluorescence (AID 1099); conditions: higher = more signal;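 further: score merges 667nm spot fluorescence with signal to noise across triplicate slides; reference of the scale not given here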
# [13] = small-molecule microarray binders of probe aCHRDL2, primary screen, biochemical, biotinylated probe, 635/667 nm fluorescence (AID 1100); conditions: higher = more signal
# [14] = splicing luciferase reporter signal modulators, primary screen, spliceosome inhibition project, cell-based, HEK293, splice +/- reporter (AID 1101); conditions: luminescence, 24 h, higher = more signal, called active from +8 up or from −8 down;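 further: HEK293 cells carrying a splicing-competent luciferase reporter gene; test concentration not given here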
# [15] = biological target: Fibroblast growth factor 10 (Homo sapiens) (UniProt O15520); test: FGF10 binders on small-molecule microarrays, primary screen, biochemical, small-molecule microarray, 635 nm fluorescence (AID 1102); conditions: FGF10 binding, fluorescence 635 nm, higher = more signal
# Chain of Fibroblast growth factor 10 (Homo sapiens) (O15520 whole entry, looked up): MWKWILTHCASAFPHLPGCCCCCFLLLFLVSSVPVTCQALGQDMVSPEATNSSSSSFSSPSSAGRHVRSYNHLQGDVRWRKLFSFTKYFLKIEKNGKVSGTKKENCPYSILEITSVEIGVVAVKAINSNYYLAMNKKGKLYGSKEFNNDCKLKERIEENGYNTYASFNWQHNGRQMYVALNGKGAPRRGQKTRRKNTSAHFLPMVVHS
# [16] = tested on: glycogen synthase kinase-3 (GSK3A per assay name; protocol says GSK3B); test: GSK3 binders on small-molecule microarrays, primary screen, biochemical, small-molecule microarray, 635 nm fluorescence, GSK3A (AID 1103); conditions: small-molecule microarray binding, fluorescence 635 nm; higher = more signal; further: the record names both GSK3A and GSK3B
# [17] = biological target: Epidermal growth factor receptor (Homo sapiens) (UniProt P00533); test: EGFR binders on small-molecule microarrays, primary screen, biochemical, small-molecule microarray, 635 nm fluorescence (AID 1104); conditions: EGFR binding, higher = more signal;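 further: score merges 667 nm emission intensity with spot signal to noise over triplicate slides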
# Chain of Epidermal growth factor receptor (Homo sapiens) (P00533 whole entry, looked up): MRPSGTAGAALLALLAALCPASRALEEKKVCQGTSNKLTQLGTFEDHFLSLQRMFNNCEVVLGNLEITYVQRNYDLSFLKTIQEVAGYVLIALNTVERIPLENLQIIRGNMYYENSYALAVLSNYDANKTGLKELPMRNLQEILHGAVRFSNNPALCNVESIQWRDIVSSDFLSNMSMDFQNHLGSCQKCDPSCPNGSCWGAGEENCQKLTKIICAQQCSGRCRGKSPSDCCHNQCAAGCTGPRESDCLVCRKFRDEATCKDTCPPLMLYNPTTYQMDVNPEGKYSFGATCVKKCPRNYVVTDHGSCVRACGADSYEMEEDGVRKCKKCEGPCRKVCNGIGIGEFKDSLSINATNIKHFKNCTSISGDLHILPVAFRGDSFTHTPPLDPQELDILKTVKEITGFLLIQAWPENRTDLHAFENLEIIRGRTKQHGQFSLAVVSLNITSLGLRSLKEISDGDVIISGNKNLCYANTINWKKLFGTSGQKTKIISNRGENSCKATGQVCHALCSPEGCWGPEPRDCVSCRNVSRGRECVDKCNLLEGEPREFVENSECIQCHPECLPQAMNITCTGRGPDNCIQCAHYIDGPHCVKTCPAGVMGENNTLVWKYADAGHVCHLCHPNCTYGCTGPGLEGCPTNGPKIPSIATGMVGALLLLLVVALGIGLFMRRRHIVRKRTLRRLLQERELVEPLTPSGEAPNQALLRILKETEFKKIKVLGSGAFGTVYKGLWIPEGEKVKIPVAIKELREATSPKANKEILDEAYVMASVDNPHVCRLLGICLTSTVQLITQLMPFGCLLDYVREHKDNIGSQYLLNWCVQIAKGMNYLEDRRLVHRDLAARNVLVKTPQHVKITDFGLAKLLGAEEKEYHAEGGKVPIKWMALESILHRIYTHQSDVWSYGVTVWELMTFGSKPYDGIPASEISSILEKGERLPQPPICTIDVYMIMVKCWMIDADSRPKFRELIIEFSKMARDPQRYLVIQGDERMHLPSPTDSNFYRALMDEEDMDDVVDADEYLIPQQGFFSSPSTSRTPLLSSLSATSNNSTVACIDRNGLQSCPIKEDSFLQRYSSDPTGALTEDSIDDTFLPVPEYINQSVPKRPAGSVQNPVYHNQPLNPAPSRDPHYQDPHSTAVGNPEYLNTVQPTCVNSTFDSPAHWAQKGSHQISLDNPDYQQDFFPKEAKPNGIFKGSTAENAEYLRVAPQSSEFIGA
# [18] = biological target: Follistatin-related protein 3 (Homo sapiens) (UniProt O95633); test: FSTL3 binders on small-molecule microarrays, primary screen, biochemical, small-molecule microarray, 635 nm fluorescence (AID 1105); conditions: FSTL3 binding, higher = more signal;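 further: score merges emission near 667 nm and signal to noise per printed spot across three slides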
# Chain of Follistatin-related protein 3 (Homo sapiens) (O95633 whole entry, looked up): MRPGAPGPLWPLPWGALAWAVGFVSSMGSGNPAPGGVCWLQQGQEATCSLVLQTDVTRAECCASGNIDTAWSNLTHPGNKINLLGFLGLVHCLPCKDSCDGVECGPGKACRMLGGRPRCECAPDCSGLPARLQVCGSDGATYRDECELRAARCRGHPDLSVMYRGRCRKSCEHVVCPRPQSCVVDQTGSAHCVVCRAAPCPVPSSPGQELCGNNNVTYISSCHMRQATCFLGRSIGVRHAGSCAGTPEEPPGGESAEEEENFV
# [19] = biological target: Dickkopf-related protein 1 (Homo sapiens) (UniProt O94907); test: DKK1 binders on small-molecule microarrays, primary screen, biochemical, small-molecule microarray, 635 nm fluorescence scan (AID 1106); conditions: DKK1 binding, higher = more signal;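 further: score merges emission near 667 nm with signal to noise over three replicate slides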
# Chain of Dickkopf-related protein 1 (Homo sapiens) (O94907 whole entry, looked up): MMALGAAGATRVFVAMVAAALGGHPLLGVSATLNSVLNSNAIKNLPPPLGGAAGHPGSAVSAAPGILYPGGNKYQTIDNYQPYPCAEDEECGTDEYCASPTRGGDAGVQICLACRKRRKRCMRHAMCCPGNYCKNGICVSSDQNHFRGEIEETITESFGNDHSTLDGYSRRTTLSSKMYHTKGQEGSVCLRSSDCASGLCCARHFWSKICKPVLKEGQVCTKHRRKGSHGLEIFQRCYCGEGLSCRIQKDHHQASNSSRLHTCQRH
# [20] = tested on: Inhibin beta A chain (activin A); test: INHBA (activin A) binders on microarrays, primary screen, biochemical, small-molecule microarray, 635 nm fluorescence scan (AID 1107); conditions: small-molecule microarray binding, higher = more signal;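 further: mouse activin A protein probed at 4.33 µg/mL on printed slides; score merges bound-protein fluorescence near 667 nm with spot signal-to-noise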
SMILES,composite z-score [1],z-score [2],z-score [3],z-score [4],composite z-score [5],z-score [6],composite z-score [7],composite z-score [8],composite z-score [9],composite z-score [10],composite z-score [11],composite z-score [12],composite z-score [13],z-score [14],composite z-score [15],composite z-score [16],composite z-score [17],composite z-score [18],composite z-score [19],composite z-score [20]
CCOC(=O)[C@H](CC(C)C)NC(=O)CCC1CC(OC(=O)NCc2cccc3ccccc23)CC2(CCCC(COC(=O)NCc3ccncc3)O2)O1 (stereo not given in full),1.56,0.649 (inactive),0.462 (inactive),0.678 (inactive),1.58,0.409 (inactive),-0.166,0.433,0.789,0.157,0.741,-0.131,-0.377,-0.00923 (inactive),1.2,1.06,0.363,0.887,0.559,-0.177
O=C1[C@H]2[C@H]3[C@H](O)[C@H](O)CC(=NOC[C@@H](O)COCc4ccco4)[C@H]3CC[C@H]2C(=O)N1C[C@@H]1CCCO1,0.629,-0.193 (inactive),0.236 (inactive),-0.318 (inactive),-0.884,0.0018 (inactive),-0.138,0.759,0.28,0.0872,0.717,-0.369,-1.4,0.273 (inactive),0.725,1.2,0.947,0.95,1.21,-0.0262
CC(C)CON=C1[C@H]2CCn3c(=O)n(Cc4cc5c(cc4Cl)OCO5)c(=O)n3[C@H]2[C@H](O)[C@@H]2O[C@H]12,-0.149,0.534 (inactive),-0.129 (inactive),0.296 (inactive),0.299,0.0007 (inactive),-0.0936,0.607,0.573,-0.0139,0.241,-0.304,-0.641,-0.756 (inactive),0.533,0.589,0.483,0.554,0.484,0.233
COc1ccc(COC(=O)NN=C2C[C@@H](O)[C@@H](O)[C@@H]3[C@@H]4C(=O)N(Cc5ccccc5)C(=O)[C@@H]4CC[C@H]23)cc1,0.413,-0.457 (inactive),-0.619 (inactive),-1.17 (inactive),0.739,-0.289 (inactive),0.287,-1.24,-0.0524,-0.13,-0.515,0.743,1.39,-0.262 (inactive),-0.259,-0.623,-0.432,-0.22,-1.15,0.0152
CCCNC(=O)OC[C@H]1O[C@H](CCON=Cc2ccc(C(=O)N3[C@H](c4ccc(C)cc4)[C@@H](C)CC[C@H]3C(=O)OC)cc2)C=C[C@@H]1Oc1ccc(OC)cc1,1.15,0.0299 (inactive),1.68 (inactive),1.25 (inactive),1.02,0.215 (inactive),-0.263,1.03,0.607,-0.307,0.463,-0.186,-0.0627,-0.357 (inactive),0.523,0.581,0.417,0.355,0.0399,0.446
CCC1=NOC(CCC2CC(OC(=O)NCc3cccc4c3OCO4)CC3(CCCC(COC(=O)NCCc4ccccc4OC)O3)O2)C1 (stereo not given),1.26,-0.873 (inactive),0.168 (inactive),0.327 (inactive),2.38,1.11 (inactive),-0.099,0.079,0.53,-0.0424,1.09,-0.16,-0.0595,0.0991 (inactive),0.709,0.391,0.0007,0.192,0.859,0.312
COc1cccc([C@H]2Oc3ccc(OC)cc3C(=NOC[C@@H](O)[C@H]3O[C@@H]4OC(C)(C)O[C@@H]4[C@H]3O)[C@@H]2O)c1,0.775,-0.797 (inactive),-2.21 (inactive),-1.62 (inactive),0.347,0.932 (inactive),-0.0616,0.449,0.456,0.0746,0.0732,-0.389,-0.511,-0.106 (inactive),0.654,0.315,0.35,0.492,0.548,-0.326
CC(CCN1CCCc2nc(C)c(C)cc21)=NO[C@@H](C)c1cc(-c2c(C)cc(C)cc2C)no1,0.684,0.0024 (inactive),-2.18 (inactive),-0.381 (inactive),1.33,1.74 (inactive),-0.0512,0.308,0.635,-0.0873,0.739,0.0311,-0.648,-0.408 (inactive),0.322,0.525,-0.0398,0.293,0.41,0.881
CCOC(=O)NN=C1C[C@@H](O)[C@@H](O)[C@@H]2[C@@H]3C(=O)N(c4cccc(Oc5ccccc5)c4)C(=O)[C@@H]3CC[C@@H]12,-0.037,-0.73 (inactive),0.385 (inactive),-0.869 (inactive),1.26,0.205 (inactive),-0.335,0.918,-0.362,-0.163,0.933,-0.27,-0.187,0.0999 (inactive),1.13,-0.652,0.164,-0.329,-0.313,-0.237
COc1cccc([C@H]2Oc3ccc(OC)cc3C(=NOC[C@@H](C)[C@H](OCc3ccccc3)C(C)C)[C@@H]2O)c1,0.169,0.0741 (inactive),0.399 (inactive),0.588 (inactive),0.77,-0.0364 (inactive),-0.341,0.0758,0.0869,0.0229,-0.0088,0.197,0.101,-0.171 (inactive),0.325,0.332,-0.168,0.242,0.304,0.0185
